# Measured values as given in PubChem BioAssay (NCATS).
# Records with an inconclusive call do not appear. A call without a number means that no potency is given here. The source made the active and inactive calls. Calls follow the shape of the dose curve; as a rule, active = well fitted curve in the direction sought with a large enough effect; inconclusive = small, poorly fitted or top-dose-only effect, or another doubt; inactive = no such curve, though single readings can be large; an effect the other way counts as inactive or inconclusive.
# Experiments:
# MKL-2 = experiment: qHTS assay to identify novel small-molecules to repurpose for Merkel cell carcinoma treatment (AID 1296009); settings: MCC and control cell lines, CellTiter-Glo viability, 72 h; series mostly up to 46 µM; also: nearly all actives have a fitted effect of over 60% in size
# In short: (§1)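 After compound transfer in DMSO, plates were kept 72 hr at 37 degree celsius. Luminescent ATP signal from CellTiter-Glo served as viability measure, normalized against DMSO and no-cell controls.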
# UISO = experiment: as above; settings: MCC and control cell lines, CellTiter-Glo viability, 72 h; series mostly up to 46 µM
# In short: as §1
# MKL-1 = experiment: as above; settings: MCC and control cell lines, CellTiter-Glo viability, 72 h; series mostly up to 46 µM
# In short: as §1
# NIH3T3 = experiment: as above; settings: MCC and control cell lines, CellTiter-Glo viability, 72 h; series mostly up to 44.8 µM
# In short: as §1
# WaGa = experiment: as above; settings: MCC and control cell lines, CellTiter-Glo viability, 72 h; series mostly up to 46 µM
# In short: as §1
# C33A = experiment: Primary qHTS to identify gynecologic anti-cancer compounds using libraries of approved drugs and bioactive compounds (AID 1345084); settings: Gynecologic cancer cell panel viability, ATPlite luminescence, 48 h; series mostly up to 57.5 µM; also: nearly all actives have a fitted effect of over 55% in size
# In short: (§2)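 Cells, 1,000 per well, plated 16 h, then exposed 48 h at 37 C to compounds. Viability by ATPlite luminescence after 15 min at room temperature.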
# CASKI = experiment: as above; settings: Gynecologic cancer cell panel viability, ATPlite luminescence, 48 h; series mostly up to 57.5 µM
# In short: as §2
# Es-2 = experiment: as above; settings: Gynecologic cancer cell panel viability, ATPlite luminescence, 48 h; series mostly up to 57.5 µM
# In short: as §2
# Potency is read from the fitted curve at half-maximal effect.
smiles,measurement,setting,value
COc1cc2nc(-c3cc(F)ccc3O)nc(N[C@@H]3CNC[C@@H]3C(C)(C)O)c2cc1OC,Potency,MKL-2,9.35 µM (active)
Clc1ccc(C2(c3ccc(-c4cn[nH]c4)cc3)CCNCC2)cc1,Potency,MKL-2,inactive
CN(C)CCN(C)C(=O)c1ccc(NC(=O)Nc2ccc(-c3nc(N4CCOCC4)c4ccn(CC(F)(F)F)c4n3)cc2)cc1,Potency,UISO,105 nM (active)
COc1cc2ncnc(Nc3cc(Br)c(O)c(Br)c3)c2cc1OC,Potency,MKL-1,inactive
same,Potency,NIH3T3,inactive
same,Potency,WaGa,inactive
same,Potency,C33A,inactive
same,Potency,CASKI,inactive
same,Potency,Es-2,inactive
COc1c(C)c2c(c(O)c1CC=C(C)CCC(=O)OCCN1CCOCC1)C(=O)OC2,Potency,MKL-2,1.32 µM (active)
same,Potency,WaGa,2.64 µM (active)
FC(F)(F)c1ccc(C=Cc2nc(COc3ccc(CCCCn4ccnn4)cc3)co2)cc1,Potency,MKL-1,23.5 nM (active)
same,Potency,UISO,26.4 nM (active)
same,Potency,WaGa,0.0047 µM (active)
CN1CCC(COc2cnc(-c3cccc(Cn4nc(-c5cccc(C#N)c5)ccc4=O)c3)nc2)CC1,Potency,UISO,inactive
same,Potency,WaGa,inactive
same,Potency,C33A,inactive
same,Potency,CASKI,inactive
same,Potency,Es-2,inactive
Cc1ccc(C(=O)N(CCCN)[C@@H](c2nc3cc(Cl)ccc3c(=O)n2Cc2ccccc2)C(C)C)cc1,Potency,UISO,inactive
Cc1cccc(Nc2nc(N[C@@H]3CCCC[C@H]3N)ncc2C(N)=O)c1,Potency,MKL-2,inactive
same,Potency,UISO,inactive
same,Potency,WaGa,inactive
CCc1cc(-c2n[nH]c(C)c2-c2ccc3c(c2)OCCO3)c(O)cc1O,Potency,MKL-2,inactive
CCOC(=O)N1CCN([N+]([O-])=NOc2cc(ON=[N+]([O-])N3CCN(C(=O)OCC)CC3)c([N+](=O)[O-])cc2[N+](=O)[O-])CC1,Potency,MKL-2,23.5 µM (active)
same,Potency,NIH3T3,inactive
COC(=O)Nc1ccc(-c2nc(N3CCOCC3)c3cnn(C4CCN(C(=O)OC)CC4)c3n2)cc1,Potency,UISO,526 nM (active)
same,Potency,WaGa,6.62 µM (active)
CNC(=O)c1c(-c2ccc(F)cc2)oc2cc(N(CCO)S(C)(=O)=O)c(C3CC3)cc12,Potency,C33A,inactive
same,Potency,CASKI,inactive
same,Potency,Es-2,inactive
O=C(CCCN1CCN(c2ccc(F)cc2)CC1)NC1c2ccccc2CSc2ccccc21 (centres undefined),Potency,C33A,inactive
same,Potency,CASKI,inactive
same,Potency,Es-2,inactive
CCC[C@H](Nc1nc(-c2ccc(NC(=O)NCC)c(OC)c2)ncc1C)c1cccnc1,Potency,MKL-2,0.0187 µM (active)
Fc1ccc(CNc2ncnc3ccc(F)cc23)cc1,Potency,MKL-2,inactive
same,Potency,CASKI,inactive
same,Potency,Es-2,inactive
O=C(c1ccc(C=Cc2n[nH]c3ccccc23)cc1)N1CCNCC1,Potency,MKL-2,inactive
CC1(COc2ccc3c(c2)ncn3-c2ccc3cccc(N4CCC(N)CC4)c3n2)COC1,Potency,MKL-2,18.7 µM (active)
same,Potency,Es-2,28.2 µM (active)
O=C1NC(=O)C(c2cnc3ccccn23)=C1c1cn2c3c(cccc13)CN(C(=O)N1CCOCC1)CC2,Potency,MKL-1,inactive
same,Potency,MKL-2,inactive
same,Potency,C33A,inactive
same,Potency,CASKI,3.16 µM (active)
same,Potency,Es-2,inactive
COc1cc2nccc(Oc3ccc(NC(=O)Nc4cc(C)on4)c(Cl)c3)c2cc1OC,Potency,WaGa,23.5 µM (active)
CNc1nc(-c2ccc3c(N)n[nH]c3c2)cc(N2C[C@@H](C(=O)NC3CCCCC3)CC[C@@H]2C)n1,Potency,MKL-1,inactive
same,Potency,UISO,inactive
same,Potency,WaGa,inactive
CN(C)CCCNC(=O)c1ccc(-c2cc(O)c3ncccc3c2)cc1,Potency,C33A,inactive
same,Potency,CASKI,inactive
same,Potency,Es-2,inactive
Cc1[nH]c(C=C2C(=O)Nc3ccc(S(=O)(=O)N(C)c4cccc(Cl)c4)cc32)c(C)c1C(=O)N1CCN(C)CC1,Potency,MKL-2,20.9 µM (active)
same,Potency,WaGa,20.9 µM (active)
C=CC(=O)Nc1cccc(Sc2nc(Nc3ccc(N4CCN(C)CC4)cc3)ncc2Cl)c1,Potency,Es-2,inactive
CC(C)n1c(C=C[C@H](O)C[C@H](O)CC(=O)O)c(-c2ccc(F)cc2)c2ccccc21,Potency,MKL-2,7.43 µM (active)
same,Potency,UISO,10500 nM (active)
same,Potency,WaGa,18.7 µM (active)
CC1(C)CC(=O)c2c(C(F)(F)F)nn(-c3ccc(C(N)=O)c(NC4CCC(O)CC4)c3)c2C1 (centres undefined),Potency,UISO,166 nM (active)
COc1c(C)cnc(Cn2cnc3c(Cl)nc(N)nc32)c1C,Potency,MKL-2,inactive
same,Potency,UISO,743 nM (active)
same,Potency,WaGa,0.209 µM (active)
CC[C@H](CC#N)OC(=O)N[C@@H](C)c1cccc(NC(=O)Nc2ccc(-c3cnco3)c(OC)c2)c1,Potency,Es-2,1.78 µM (active)
COc1ccc2nc3cc(Cl)ccc3c(Nc3cc(CN4CCCC4)c(O)c(CN4CCCC4)c3)c2n1,Potency,UISO,inactive
same,Potency,WaGa,18.7 µM (active)
C[C@@H]1C[C@H]2[C@@H]3CCC4=CC(=O)C=C[C@]4(C)[C@@]3(F)[C@@H](O)C[C@]2(C)[C@@]1(O)C(=O)CO,Potency,C33A,inactive
same,Potency,CASKI,inactive
same,Potency,Es-2,inactive
Cc1cc(-c2ncc(CC(=O)Nc3ccc(-c4cnccn4)cn3)cc2C)ccn1,Potency,CASKI,inactive
O[C@@H](COc1cccc2ncccc12)CN1CCN(C2c3ccccc3[C@@H]3[C@H](c4ccccc42)C3(F)F)CC1 (some centres undefined),Potency,NIH3T3,inactive
same,Potency,C33A,inactive
same,Potency,CASKI,inactive
same,Potency,Es-2,inactive
